Data on nine compounds can be found in ChEMBL document CHEMBL2218924, “A broad activity screen in support of a chemogenomic map for kinase signalling research and drug discovery” (Biochem J, 2013).

Assay [1] concerns the target T1, Cyclin-dependent kinase 5/CDK5 activator 1 (Homo sapiens) (UniProt Q00535+Q15078). The note with it: at 1 µM.
For assay [2], the target named is T1, Cyclin-dependent kinase 5/CDK5 activator 1 (Homo sapiens). The note with it: at 10 µM.
Assay [3] shares this target. The note with it: at 1 µM. This is another data set of the same source.
For assay [4] the target is unchanged. The note with it: at 10 µM. The source holds these as a separate data set.
Assay [5] concerns the target T2, Cyclin-dependent kinase 7/ cyclin H (Homo sapiens) (UniProt P51946+P50613). The note with it: at 1 µM.
For assay [6], the target named is T2, Cyclin-dependent kinase 7/ cyclin H (Homo sapiens). The note with it: at 10 µM.
The target in assay [7] is T3, CDK9/cyclin T1 (Homo sapiens) (UniProt O60563+P50750). The note with it: at 1 µM.
Assay [8] addresses T3, CDK9/cyclin T1 (Homo sapiens). The note with it: at 10 µM.
In assay [9] the target is T4, Serine/threonine-protein kinase Chk1 (Homo sapiens) (UniProt O14757).
T4 sequence (whole entry): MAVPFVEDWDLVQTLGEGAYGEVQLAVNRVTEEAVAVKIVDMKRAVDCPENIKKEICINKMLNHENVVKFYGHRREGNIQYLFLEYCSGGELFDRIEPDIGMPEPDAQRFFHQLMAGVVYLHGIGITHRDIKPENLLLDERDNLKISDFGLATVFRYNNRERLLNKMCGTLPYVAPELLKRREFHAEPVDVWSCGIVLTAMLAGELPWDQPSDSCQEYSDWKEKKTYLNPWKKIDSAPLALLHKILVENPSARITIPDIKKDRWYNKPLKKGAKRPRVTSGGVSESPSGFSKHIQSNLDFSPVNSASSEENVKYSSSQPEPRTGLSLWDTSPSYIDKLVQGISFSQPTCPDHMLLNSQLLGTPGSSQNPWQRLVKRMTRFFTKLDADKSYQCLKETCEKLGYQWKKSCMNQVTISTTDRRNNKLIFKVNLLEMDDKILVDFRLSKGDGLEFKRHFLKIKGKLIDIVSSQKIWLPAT
The note with it: at 1 µM.

Assay [10] addresses T4, Serine/threonine-protein kinase Chk1 (Homo sapiens). The note with it: at 10 µM.
The target of assay [11] is Serine/threonine-protein kinase Chk2 (Homo sapiens) (UniProt O96017). The note with it: at 1 µM.
For assay [12] the target is unchanged. The following applies: at 10 µM.
The target in assay [13] is Casein kinase I isoform gamma-1 (Homo sapiens) (UniProt Q9HCP0). The following applies: at 10 µM.
The target of assay [14] is Casein kinase I isoform delta (Homo sapiens) (UniProt P48730). The following applies: at 1 µM.
The target is the same in assay [15]. The following applies: at 10 µM.
For assay [16], the target named is T5, CDK3/cyclin E (Homo sapiens) (UniProt P24864+O96020+Q00526). The note with it: at 1 µM.
Assay [17] addresses T5, CDK3/cyclin E (Homo sapiens). The following applies: at 10 µM.
The target in assay [18] is T6, CDK6/cyclin D3 (Homo sapiens) (UniProt P30281+Q00534). The following applies: at 1 µM.
Assay [19] deals with T6, CDK6/cyclin D3 (Homo sapiens). The following applies: at 10 µM.
Assay [20] has as its target Casein kinase I isoform gamma-1 (Homo sapiens) (UniProt Q9HCP0). The note with it: at 1 µM.

Serine/threonine-protein kinase Chk2 (Homo sapiens), sequence (O96017 whole entry): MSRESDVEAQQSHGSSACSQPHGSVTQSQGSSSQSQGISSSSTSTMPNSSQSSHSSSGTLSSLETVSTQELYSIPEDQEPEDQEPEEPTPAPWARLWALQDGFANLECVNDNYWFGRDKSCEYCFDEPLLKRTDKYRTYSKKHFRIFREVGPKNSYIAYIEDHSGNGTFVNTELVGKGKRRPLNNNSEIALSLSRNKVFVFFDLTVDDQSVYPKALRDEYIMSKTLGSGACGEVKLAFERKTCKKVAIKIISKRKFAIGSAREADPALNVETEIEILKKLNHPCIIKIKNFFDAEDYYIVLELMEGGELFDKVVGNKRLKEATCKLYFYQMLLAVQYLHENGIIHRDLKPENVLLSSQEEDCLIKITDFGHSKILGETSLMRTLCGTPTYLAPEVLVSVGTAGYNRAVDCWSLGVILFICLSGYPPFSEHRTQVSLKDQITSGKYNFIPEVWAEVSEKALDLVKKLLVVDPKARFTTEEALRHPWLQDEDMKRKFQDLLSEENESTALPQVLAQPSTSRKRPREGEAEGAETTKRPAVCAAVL
Casein kinase I isoform gamma-1 (Homo sapiens), sequence (Q9HCP0 whole entry, looked up, canonical isoform): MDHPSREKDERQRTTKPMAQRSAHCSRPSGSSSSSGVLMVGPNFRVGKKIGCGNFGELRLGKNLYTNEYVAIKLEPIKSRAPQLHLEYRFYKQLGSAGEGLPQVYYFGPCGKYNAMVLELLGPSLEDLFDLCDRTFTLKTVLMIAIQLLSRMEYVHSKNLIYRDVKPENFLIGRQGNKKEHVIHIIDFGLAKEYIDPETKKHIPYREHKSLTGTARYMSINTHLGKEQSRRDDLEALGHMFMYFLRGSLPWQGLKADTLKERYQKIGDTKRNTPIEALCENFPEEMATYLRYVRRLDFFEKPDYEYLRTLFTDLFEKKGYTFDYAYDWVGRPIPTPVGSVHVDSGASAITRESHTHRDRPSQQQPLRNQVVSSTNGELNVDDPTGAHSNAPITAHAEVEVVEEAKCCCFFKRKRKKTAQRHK
Casein kinase I isoform delta (Homo sapiens), sequence (P48730 whole entry, looked up, canonical isoform): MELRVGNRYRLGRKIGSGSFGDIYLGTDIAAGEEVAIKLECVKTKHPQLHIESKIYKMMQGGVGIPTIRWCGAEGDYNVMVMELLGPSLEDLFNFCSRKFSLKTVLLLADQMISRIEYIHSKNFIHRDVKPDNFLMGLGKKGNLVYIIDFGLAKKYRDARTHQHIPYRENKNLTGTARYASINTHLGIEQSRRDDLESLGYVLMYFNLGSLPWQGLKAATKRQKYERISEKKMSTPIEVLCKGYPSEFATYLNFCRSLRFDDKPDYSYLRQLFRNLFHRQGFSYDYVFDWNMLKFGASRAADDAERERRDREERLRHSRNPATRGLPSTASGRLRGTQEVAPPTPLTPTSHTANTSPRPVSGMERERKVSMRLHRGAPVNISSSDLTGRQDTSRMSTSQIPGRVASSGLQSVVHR
T1 sequence (Q00535 whole entry): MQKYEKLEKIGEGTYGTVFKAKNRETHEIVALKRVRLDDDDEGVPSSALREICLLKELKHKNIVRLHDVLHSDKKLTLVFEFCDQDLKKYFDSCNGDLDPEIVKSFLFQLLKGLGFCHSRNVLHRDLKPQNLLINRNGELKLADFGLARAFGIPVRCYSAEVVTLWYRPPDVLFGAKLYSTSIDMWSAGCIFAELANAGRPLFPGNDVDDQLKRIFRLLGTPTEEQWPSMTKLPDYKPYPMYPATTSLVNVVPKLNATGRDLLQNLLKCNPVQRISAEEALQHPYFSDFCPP
T1 sequence (Q15078 99-307 partner limits assumed): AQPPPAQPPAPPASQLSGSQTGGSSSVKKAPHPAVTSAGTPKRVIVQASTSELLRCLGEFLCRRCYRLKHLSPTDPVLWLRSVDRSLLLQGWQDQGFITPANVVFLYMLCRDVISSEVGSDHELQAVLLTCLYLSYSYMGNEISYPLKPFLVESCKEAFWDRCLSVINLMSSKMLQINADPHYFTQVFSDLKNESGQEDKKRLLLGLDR
T5 sequence (O96020 whole entry, looked up): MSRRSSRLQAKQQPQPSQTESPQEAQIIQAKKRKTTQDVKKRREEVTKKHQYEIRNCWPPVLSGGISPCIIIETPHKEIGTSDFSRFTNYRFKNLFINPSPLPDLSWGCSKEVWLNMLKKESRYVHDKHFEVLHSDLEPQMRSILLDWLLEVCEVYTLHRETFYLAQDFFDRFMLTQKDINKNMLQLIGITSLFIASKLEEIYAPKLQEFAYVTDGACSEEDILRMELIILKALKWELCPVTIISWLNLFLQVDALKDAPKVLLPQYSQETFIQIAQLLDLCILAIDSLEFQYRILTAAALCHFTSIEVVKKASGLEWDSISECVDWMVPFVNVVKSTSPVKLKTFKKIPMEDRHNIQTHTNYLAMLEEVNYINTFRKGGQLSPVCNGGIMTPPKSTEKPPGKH
T5 sequence (P24864 whole entry, looked up): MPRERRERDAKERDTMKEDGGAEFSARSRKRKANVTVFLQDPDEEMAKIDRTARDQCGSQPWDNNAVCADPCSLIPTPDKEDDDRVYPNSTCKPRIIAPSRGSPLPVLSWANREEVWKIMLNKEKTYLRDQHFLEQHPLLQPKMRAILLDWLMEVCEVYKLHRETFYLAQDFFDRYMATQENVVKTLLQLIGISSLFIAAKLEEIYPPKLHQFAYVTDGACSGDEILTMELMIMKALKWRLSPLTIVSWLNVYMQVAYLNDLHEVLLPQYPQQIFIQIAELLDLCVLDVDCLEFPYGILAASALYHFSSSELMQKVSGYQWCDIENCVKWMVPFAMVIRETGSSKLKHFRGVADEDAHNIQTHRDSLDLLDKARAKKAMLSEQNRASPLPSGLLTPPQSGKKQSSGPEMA
T5 sequence (Q00526 whole entry, looked up): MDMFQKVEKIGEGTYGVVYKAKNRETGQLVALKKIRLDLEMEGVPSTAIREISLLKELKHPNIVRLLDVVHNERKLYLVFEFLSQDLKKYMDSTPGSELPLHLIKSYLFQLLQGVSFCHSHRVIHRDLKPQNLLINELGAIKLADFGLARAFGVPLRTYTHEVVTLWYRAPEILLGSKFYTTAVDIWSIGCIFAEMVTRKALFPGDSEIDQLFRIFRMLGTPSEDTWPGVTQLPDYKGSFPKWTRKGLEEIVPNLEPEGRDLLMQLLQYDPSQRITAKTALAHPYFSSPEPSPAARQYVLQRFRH

`COc1ccc2c(c1)/C(=C/c1cnc[nH]1)C(=O)N2`: the residual activity in assay [1] turned out to be 0%; in assay [2], 0%; in assay [3], 0%; in assay [4], 0%; in assay [5], 67%; in assay [6] it was 18%. The residual activity worked out at 32% in assay [7]; 7% in assay [8]; 77% in [9]; 30% in assay [10]; 67% in assay [11]; 25% in [12]. In addition, the results for the residual activity in assay [13], in assay [14] and in assay [15] were 67%, 81% and 37%, respectively.
`CC(C)(C)c1cc(C=C(C#N)C#N)cc(Br)c1O`: the residual activity in assay [16] was found to be 109%; in assay [17], 103%; in assay [1], 107%; in [2], 113%; in [3], 96%; in assay [18] it was 113%. Also, the residual activity in assay [19] stood at 101%; in [9], 105%; in assay [10], 105%; in assay [11] it was 96%; in assay [12] it was 99%; in assay [20] it was 104%. Besides, the residual activity in assay [13] is 97%; in assay [14], 99%; in assay [15], 48%.
In the case of `COc1cc2nccc(Oc3ccc(NC(=O)Nc4cc(C)on4)c(Cl)c3)c2cc1OC`, the residual activity in assay [7] came out at 76%.
On to `N/C(=N\[N+](=O)[O-])N/N=C\c1ccc(-c2cccc([N+](=O)[O-])c2)o1`, for which the residual activity amounted to 81% in assay [17]; 86% in [2]; 91% in assay [11]; 75% in [12]; 88% in [20]; 82% in assay [13]. Further, the figures for the residual activity in assay [14] and in [15] were 80% and 76%, respectively.
Take `CC(C)[C@H](CO)Nc1nc(Nc2cccc(Cl)c2)c2ncn(C(C)C)c2n1`: the residual activity was 14% in [16]; 3% in assay [17]; 0% in [1]; 0% in assay [2]; 1% in assay [3]; 0% in assay [4]. Moreover, the residual activity in assay [18] is 98%; in assay [19] it was 44%; in assay [5], 17%; in assay [6] it was 1%; in assay [7] it was 23%; in assay [8] it was 5%. The residual activity in assay [9] turned out to be 99%; in [10], 86%; in assay [11], 96%; in assay [12], 38%; in [20] it was 10%; in assay [13], 1%. The residual activity in assay [14] was found to be 74%; in [15] it was 23%.
Regarding `c1cc(-c2cnn3cc(-c4ccc(OCCN5CCCCC5)cc4)cnc23)ccn1`, the residual activity in assay [17] is 41%; in assay [1] it was 55%; in assay [2], 10%; in assay [3], 73%; in assay [4], 19%; in [18] it was 68%. The residual activity in assay [19] is 11%; in assay [5] it was 50%; in [6], 9%; in [7], 35%; in assay [8] it was 5%; in assay [9], 101%. Moreover, the residual activity in [10] worked out at 87%; in assay [13] it was 63%; in assay [14], 21%; in assay [15], 3%.
`O=c1[nH]c2ccccc2n1C1CCN(Cc2ccc(-c3nc4cc5[nH]cnc5cc4nc3-c3ccccc3)cc2)CC1`: the residual activity in assay [16] turned out to be 105%; in assay [17], 82%; in assay [1], 95%; in [2] it was 77%; in [3] it was 100%; in [4], 104%. The residual activity in assay [18] was 105%; in assay [19], 103%; in assay [5] it was 98%; in assay [6], 85%; in [7] it was 104%; in [8], 105%. The residual activity was determined as 102% in [9]; 88% in assay [10]; 95% in [11]; 87% in assay [12]; 90% in assay [20]; 62% in assay [13]. Also, the residual activity was 84% in [14] and 53% in assay [15].
In the case of `COc1cc2ncnc(Nc3ccc(OCc4ccccc4)cc3)c2cc1OC`, the residual activity in assay [16] was 110%; in assay [17], 100%; in [1] it was 106%; in assay [2], 83%; in assay [3], 111%; in [4] it was 102%. Further, the residual activity in [18] is 117%; in assay [19], 100%; in assay [5], 88%; in assay [6], 96%; in assay [7], 100%; in assay [8], 87%. In addition, the residual activity in [9] came to 101%; in assay [10] it was 87%; in assay [11], 8%; in assay [12], 3%; in assay [20], 95%; in assay [13], 95%. Besides, the values for the residual activity in assay [14] and in assay [15] were 77% and 79%, respectively.
As for `CCn1cnc2c(Nc3cccc(Cl)c3)nc(N[C@@H]3CCCC[C@@H]3N)nc21`, the residual activity was 6% in assay [16]; 0% in assay [17]; 1% in assay [1]; 0% in assay [2]; 0% in [3]; -1% in [4]. Moreover, the residual activity is 82% in assay [18]; 31% in [19]; 5% in [5]; -1% in assay [6]; 8% in assay [7]; 0% in [8]. Besides, the residual activity in assay [9] is 83%; in assay [10] it was 28%; in [11], 59%; in assay [12], 12%; in assay [20], 30%; in [13], 6%. Also, the residual activity is 89% in [14] and 51% in [15].
